Structures are written as SMILES. Records with an inconclusive call do not appear. A call without a number means that no potency is given here. Calls of active or inactive are those of the source. The call rests on the fitted dose curve; in most records, active means well fitted curve in the direction sought with a large enough effect; inconclusive means small, poorly fitted or top-dose-only effect, or another doubt; inactive means no such curve, though single readings can be large; an effect the other way counts as inactive or inconclusive.
Potency means the concentration at half of the fitted maximal effect.

One experiment is described as follows: S16 Schwann cell viability assay (CellTiter-Glo assay) (AID 624031). Further: nearly all actives have a fitted effect of over 70% in size. Particulars: S16 rat Schwann cells viability, 24 h; series mostly up to 57.5 µM. The essentials:
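Untransfected S16 rat Schwann cells; compound 24 h, 37 °C/5% CO2; CellTiter-Glo ATP luminescence. % activity vs no-cell wells and DMSO controls (0%); concentration-effect curves classed by r2, response magnitude, activity.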
On the technique in general: In ATP-based viability assays light output follows the ATP content of the culture.
As to `Cc1c(N(C)CS(=O)(=O)O)c(=O)n(-c2ccccc2)n1C`, the Potency entry is “inactive”. Consider `COc1ccc(CN2CCN(C(c3ccc(F)cc3)c3ccc(F)cc3)CC2)c(OC)c1OC`, for which the Potency was 28.7 µM (active). For `COc1c2occc2c(OC)c2c(=O)cc(C)oc12`, the Potency result was “inactive”. For the molecule `CCN(CC)C(=O)/C(C#N)=C/c1cc(O)c(O)c([N+](=O)[O-])c1`, the Potency entry was “inactive”. Same read-out and setting: the result for `CN1CCC[C@@H]1c1cccnc1` reads “inactive”; that for `Cc1c(C(N)=O)cc([N+](=O)[O-])cc1[N+](=O)[O-]`, “inactive”; that for `CN1C(CCl)Nc2cc(Cl)c(S(N)(=O)=O)cc2S1(=O)=O` (configuration not stated), “inactive”. Same read-out and setting: the result for `c1ccc(CNCCNCc2ccccc2)cc1` reads “inactive”. On the same count and under the same terms, the result for `CCOC(=O)n1ccn(C)c1=S` reads “inactive”. For `CCN(CC)C(=O)N1CCN(C)CC1`, the Potency entry was “inactive”.

In the case of `CCC(C(=O)OCCN(CC)CC)c1ccccc1` (configuration not stated), the Potency entry is “inactive”. Same read-out and setting: the result for `CCCCOc1ccc(C(=O)CCN2CCCCC2)cc1` reads “inactive”; that for `CN(C)CCOc1ccccc1Cc1ccccc1`, “inactive”.

On to `NCCC(O)(P(=O)(O)O)P(=O)(O)O`, for which the Potency result is “inactive”.

For the molecule `O=C(OCCOCCO)c1ccccc1Nc1cccc(C(F)(F)F)c1`, the Potency entry is “inactive”.

In the case of `O=C(COc1ccc(Cl)cc1)N1CCN(Cc2ccc3c(c2)OCO3)CC1`, the Potency entry is “inactive”.

With `O=C(CCCN1CCC(O)(c2ccc(Br)cc2)CC1)c1ccc(F)cc1`, the Potency result was “inactive”. The same measure, in the same setting: the result for `COC(=O)[C@@H]1CC2=CC(=O)CC[C@]2(C)[C@@]23O[C@@H]2C[C@@]2(C)[C@@H](CC[C@@]24CCC(=O)O4)[C@H]13` reads “inactive”. Still for that read-out and setting: the result for `COc1cc(-c2ccc(=O)[nH]n2)ccc1OC(F)F` reads “inactive”; that for `Cc1ccnc(NS(=O)(=O)c2ccc(N)cc2)n1`, “inactive”; that for `C#C[C@]1(OC(C)=O)CC[C@H]2[C@@H]3CCC4=C[C@@H](OC(C)=O)CC[C@@H]4[C@H]3CC[C@@]21C`, “inactive”.

Turning to `Oc1ccc(Cl)c2cccnc12`, the Potency result was “inactive”. The same measure, in the same setting: the result for `CCCCCCCCCCCCCCCCCC(=O)OCC(O)CO` (configuration not stated) reads “inactive”. Same read-out and setting: the result for `O=C1c2ccccc2C(=O)C1c1ccccc1` reads “inactive”; that for `Cc1c(C(C)C)c(=O)n(-c2ccccc2)n1C`, “inactive”. Still for that read-out and setting: the result for `CC(=O)OCC(=O)[C@@]1(OC(C)=O)[C@@H](C)C[C@H]2[C@@H]3C[C@H](F)C4=CC(=O)C=C[C@]4(C)[C@@]3(F)[C@@H](O)C[C@@]21C` reads “inactive”; that for `CCN1CCCC1=O`, “inactive”; that for `CCCCOc1cc(C(=O)NCCN(CC)CC)c2ccccc2n1`, “inactive”. Regarding `NC(CO)(CO)CO`, the Potency result was “inactive”. Still for that read-out and setting: the result for `CC(=O)N(O)CCCCCNC(=O)CCC(=O)N(O)CCCCCNC(=O)CCC(=O)N(O)CCCCCN` reads “inactive”; that for `CN=C(NC#N)Nc1ccc(C2=NNC(=O)CC2C)cc1` (configuration not stated), “inactive”.

Another experiment can be described thus: S16 Schwann cell PMP22 intronic element firefly luciferase assay (AID 624032). Further: nearly all actives have a fitted effect of over 30% in size. Particulars: S16 rat Schwann cells, PMP22 element FLuc, 24 h; series mostly up to 57.5 µM. The essentials: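 Luciferase reporter of PMP22 intronic-element expression in stably transfected S16 rat Schwann cells, read by ONE-Glo luminescence after 24 h compound exposure at 37 C. Activity scaled between DMSO (0%) and positive-control PTC124; concentration-effect curves quality-classified.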
As to `Cc1c(N(C)CS(=O)(=O)O)c(=O)n(-c2ccccc2)n1C`, the Potency result was “inactive”.

Regarding `COc1ccc(CN2CCN(C(c3ccc(F)cc3)c3ccc(F)cc3)CC2)c(OC)c1OC`, the Potency is 10.2 µM (active). On the same count and under the same terms, the result for `CCN(CC)C(=O)/C(C#N)=C/c1cc(O)c(O)c([N+](=O)[O-])c1` reads “inactive”; that for `CN1CCC[C@@H]1c1cccnc1`, “inactive”; that for `Cc1c(C(N)=O)cc([N+](=O)[O-])cc1[N+](=O)[O-]`, “inactive”. Regarding `CN1C(CCl)Nc2cc(Cl)c(S(N)(=O)=O)cc2S1(=O)=O` (configuration not stated), the Potency is 0.161 µM (active). On the same count and under the same terms, the result for `c1ccc(CNCCNCc2ccccc2)cc1` reads “inactive”; that for `CCOC(=O)n1ccn(C)c1=S`, “inactive”. Same read-out and setting: the result for `CCN(CC)C(=O)N1CCN(C)CC1` reads “inactive”. For the molecule `CCC(C(=O)OCCN(CC)CC)c1ccccc1` (configuration not stated), the Potency result is “inactive”. As for `CN(C)CCOc1ccccc1Cc1ccccc1`, the Potency entry was “inactive”. On to `NCCC(O)(P(=O)(O)O)P(=O)(O)O`, for which the Potency entry was “inactive”. Same read-out and setting: the result for `O=C(OCCOCCO)c1ccccc1Nc1cccc(C(F)(F)F)c1` reads “inactive”. Still for that read-out and setting: the result for `O=C(COc1ccc(Cl)cc1)N1CCN(Cc2ccc3c(c2)OCO3)CC1` reads “inactive”. On the same count and under the same terms, the result for `O=C(CCCN1CCC(O)(c2ccc(Br)cc2)CC1)c1ccc(F)cc1` reads “inactive”. In the case of `COC(=O)[C@@H]1CC2=CC(=O)CC[C@]2(C)[C@@]23O[C@@H]2C[C@@]2(C)[C@@H](CC[C@@]24CCC(=O)O4)[C@H]13`, the Potency result is “inactive”.

In the case of `Cc1ccnc(NS(=O)(=O)c2ccc(N)cc2)n1`, the Potency entry is “inactive”. On the same count and under the same terms, the result for `CCCCCCCCCCCCCCCCCC(=O)OCC(O)CO` (configuration not stated) reads “inactive”; that for `O=C1c2ccccc2C(=O)C1c1ccccc1`, “inactive”.

With `Cc1c(C(C)C)c(=O)n(-c2ccccc2)n1C`, the Potency result was “inactive”. Same read-out and setting: the result for `CC(=O)OCC(=O)[C@@]1(OC(C)=O)[C@@H](C)C[C@H]2[C@@H]3C[C@H](F)C4=CC(=O)C=C[C@]4(C)[C@@]3(F)[C@@H](O)C[C@@]21C` reads “inactive”; that for `CCN1CCCC1=O`, “inactive”; that for `CCCCOc1cc(C(=O)NCCN(CC)CC)c2ccccc2n1`, “inactive”. The same measure, in the same setting: the result for `NC(CO)(CO)CO` reads “inactive”; that for `CC(=O)N(O)CCCCCNC(=O)CCC(=O)N(O)CCCCCNC(=O)CCC(=O)N(O)CCCCCN`, “inactive”; that for `CN=C(NC#N)Nc1ccc(C2=NNC(=O)CC2C)cc1` (configuration not stated), “inactive”.
